Assay outcomes deposited in PubChem BioAssay by several laboratories.
HTR5A inv ctr = counter-screen for OPRM1-OPRD1 inverse agonists: human HTR5A inverse agonism; HTR5A cell line, luminescence; inhibition, % at 9.3 µM; 0.083% of 340,000 active; AID 504634; in the data active means inhibition mostly above about 23%, no sharp cut-off; inactive means mostly below about 18%;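 further: 0% = cells with DMSO and 100% = no-cell wells with DMSO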
MOR-DOR ag = agonists of human mu-delta opioid receptor heterodimerization | 0.3% of 340,000 active | cells, OPRM1-OPRD1 heterodimerization, luminescence | activation, % at 9.3 µM | AID 504326;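 further: 0% = vehicle-treated cells and 100% = reference agonist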
Target sequence (P35372 whole entry, looked up): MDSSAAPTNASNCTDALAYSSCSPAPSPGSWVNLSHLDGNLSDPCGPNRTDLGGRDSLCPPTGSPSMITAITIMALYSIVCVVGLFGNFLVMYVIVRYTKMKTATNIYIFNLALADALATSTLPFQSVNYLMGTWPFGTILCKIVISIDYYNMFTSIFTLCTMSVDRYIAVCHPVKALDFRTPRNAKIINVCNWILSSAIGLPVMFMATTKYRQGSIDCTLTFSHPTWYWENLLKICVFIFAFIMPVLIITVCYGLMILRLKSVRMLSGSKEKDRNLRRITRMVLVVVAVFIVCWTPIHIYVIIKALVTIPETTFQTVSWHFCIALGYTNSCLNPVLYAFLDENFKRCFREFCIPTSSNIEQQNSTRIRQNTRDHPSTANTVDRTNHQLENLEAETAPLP
Target sequence (P41143 whole entry, looked up): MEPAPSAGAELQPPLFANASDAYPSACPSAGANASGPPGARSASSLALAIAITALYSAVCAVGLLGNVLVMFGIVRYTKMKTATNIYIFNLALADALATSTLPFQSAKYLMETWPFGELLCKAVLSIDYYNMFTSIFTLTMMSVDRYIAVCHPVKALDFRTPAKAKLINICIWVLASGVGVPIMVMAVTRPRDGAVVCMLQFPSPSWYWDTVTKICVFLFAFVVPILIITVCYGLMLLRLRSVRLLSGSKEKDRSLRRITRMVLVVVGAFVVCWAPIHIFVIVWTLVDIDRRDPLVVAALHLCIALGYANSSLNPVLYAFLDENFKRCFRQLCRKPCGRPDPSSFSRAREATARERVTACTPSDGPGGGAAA
p-CIP stab down = lowers stability of the mouse p/CIP coactivator protein; F442A p/CIP-EGFP cells, EGFP fluorescence, 16 h; decrease of EGFP signal, % at 10 µM; Q05BA5; 0.01% of 290,000 active;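 active means EGFP signal decrease of at least 30% at 10 µM or well 3 SD below plate mean, unless failing retest; inactive means the rest, including hits failing retest or dose response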
HTR5A ag ctr = activates human HTR5A in OPRM1-OPRD1 agonist counter-screen | P47898 | 0.61% of 340,000 active | HTR5A agonist assay, luminescence, cell-based | activation, % at 9.3 µM | AID 504692; in the data active means activation mostly above about 9.5%, no sharp cut-off; inactive means mostly below about 7.6%;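 further: 0% = cells with vehicle only and 100% = reference agonist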
MIN6 prolif = induces beta-cell replication in MIN6 cells; proliferation, % at 10 µM; 0.29% of 330,000 active; AID 2380; MIN6 cells proliferation, ATPlite luminescence, 48 h; cells starved in 0.2% serum; 100% = growth in 10% serum;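 active means compounds whose signal lies at least 3.5 SD above the mean of all wells on their plate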;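 further: 0% = DMSO-treated cells in low-serum medium and 100% = 10% serum control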
MOR-DOR inv ag = inverse agonists of human mu-delta opioid receptor heterodimerization. P35372+P41143. cell-based MOR-DOR heterodimer luminescence, inverse agonism. inhibition, % at 9.3 µM. 0.21% of 340,000 active; in the data active means inhibition above about 22%, passing the limit was not always enough;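 further: 0% = cells with DMSO and 100% = wells without cells with DMSO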
MOR-DOR ag conf = OPRM1-OPRD1 heterodimer agonism, confirmation; shares compounds with MOR-DOR ag; cells, MOR-DOR heterodimerization, luminescence complementation; activation, % at 9.3 µM; 45% of 830 active; AID 504904;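 further: 0% = vehicle-treated cells and 100% = reference agonist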
HTR5A ag ctr2 = counter-screen for OPRM1-OPRD1 agonists: human HTR5A agonism | shares compounds with MOR-DOR ag | HTR5A agonist counterscreen, cell luminescence | activation, % at 9.3 µM | 8% of 830 active | AID 504905; in the data active means activation above about 17%;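 further: 0% = vehicle-treated cells and 100% = reference agonist response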
Numbers without * were called inactive; i = inactive; . = no result shown. Shown are actives, neighbours in structure and some others; about 1.4% of the full set was active somewhere. Unless noted, no stated cut-off is given here; in the data, active means activation above about 18%; inactive means the rest.

SMILES | HTR5A inv ctr | MOR-DOR ag | p-CIP stab down | HTR5A ag ctr | MIN6 prolif | MOR-DOR inv ag | MOR-DOR ag conf | HTR5A ag ctr2
CCN(CC)c1ccc(/C=C2\C(=O)c3ccc(C(=O)O)cc3C2=O)cc1 | 15 | 21* | -3 | -8 | . | -107 | 10 | -6
O=C(NNC(=S)Nc1ccc(C(=O)O)c(O)c1)c1ccncc1 | -9 | -3 | . | 2 | . | 14 | . | .
O=C1NC(=Nc2ccccc2)S/C1=C\c1ccccc1 | 12 | 24* | -12 | -2 | 0 | -122 | 0 | 6
COc1ccccc1N1CCN(C(c2cccs2)C(C)NC(=O)c2cccs2)CC1 (stereo unspecified) | 2 | 23* | -10 | -6 | -4 | -138 | 13 | 8
Cc1ccc(NC(=O)CN(C)S(=O)(=O)c2ccc(Cl)s2)c(O)c1 | 15 | -2 | . | -2 | -3 | 8 | . | .
O=C(Nc1nccs1)c1ccc2ccccc2n1 | 2 | -2 | 2 | -1 | -4 | 8 | . | .
CCOc1ccc(N(CC(=O)NCc2ccc(OC)cc2)C(=O)CCC(=O)Nc2nccs2)cc1 | -1 | -1 | -3 | -1 | 1 | 7 | . | .
Cc1cccc(CC(Cc2nc3ccccc3[nH]2)c2nc3ccccc3[nH]2)c1 (stereo unspecified) | 12 | 18* | -18 | -5 | -5 | -109 | 2 | -4
Cc1cccc(NC(=S)NCC(c2cccnc2)N(C)C)c1 (stereo unspecified) | 5 | 218* | -9 | -1 | 0 | i | 210* | -3
CC(=O)N1c2c(cc(Br)cc2S(=O)(=O)N2CCN(c3ccccn3)CC2)CC1C (stereo unspecified) | -5 | -2 | -11 | 4 | -1 | 10 | . | .
CCOc1ncccc1C(=O)OCC(=O)N1CCC(C)CC1 | 0 | -1 | . | 0 | -4 | 5 | . | .
CC(=O)N(Cc1ccco1)Cc1cc2cccc(C)c2n2nnnc12 | . | . | 3 | . | -2 | . | . | .
Cc1cc(OCC(=O)Nc2ccncc2)ccc1Cl | -2 | 0 | -11 | 1 | -3 | 0 | . | .
COc1ccc(C(CNc2ncnc3sccc23)N(C)C)cc1OC (stereo unspecified) | 0 | 20* | -14 | 0 | 0 | -154 | 0 | 25*
CC(=O)NC(Cc1ccc(F)cc1)C(=O)NC1CCN(C(=O)NCc2ccccc2)CC1 (stereo unspecified) | 7 | -2 | 2 | 3 | -2 | 9 | . | .
Nc1nc(CSC(=S)N2CCOCC2)nc(Nc2ccc(F)cc2)n1 | -16 | -2 | 1 | 1 | 3 | 13 | . | .
O=C(CCSC1=NCCCN1)c1ccc(F)cc1 | -1 | -5 | . | 0 | . | 21 | . | .
CCc1cc2ccc(OC)cc2nc1SCC(=O)Nc1cc(C)on1 | -23 | 22* | 11 | 1 | -2 | -99 | 12 | 20*
O=C1CCN(Cc2ccccc2)CCN1[C@H](COc1ccccc1)Cc1ccccc1 | 7 | 25* | -11 | 5 | -6 | -140 | 25* | 2
Cc1ccc(S(=O)(=O)N2CCN(C(=O)COC(=O)COc3cccc(C(F)(F)F)c3)CC2)c(C)c1 | -4 | 0 | . | 1 | -2 | -1 | . | .
Cc1ccc(S(=O)(=O)N2CCN(C(=O)COC(=O)CCOc3ccccc3)CC2)c(C)c1 | 18 | 1 | . | -7 | -2 | -5 | . | .
COc1ccc(C(=O)NCC(=O)OCCOc2ccc(Cl)cc2)cc1OC | -3 | -3 | . | 1 | 6 | 18 | . | .
Oc1ccc(-c2csc(Nc3ncccn3)n2)cc1 | -18 | 23* | 8 | 6 | -3 | -110 | -2 | -3
COc1ccc(CN2CCN(CC(O)Cn3c4ccccc4c4ccccc43)CC2)cc1 (stereo unspecified) | 6 | 21* | -3 | -2 | -6 | -105 | 24* | -2
COc1ccc(S(=O)(=O)/N=C2\C=C(Nc3ccc(O)cc3)C(=O)c3ccccc32)cc1 | 0 | 21* | 24 | 0 | -4 | -119 | 7 | 1
SMILES | HTR5A inv ctr | MOR-DOR ag | p-CIP stab down | HTR5A ag ctr | MIN6 prolif | MOR-DOR inv ag | MOR-DOR ag conf | HTR5A ag ctr2
CCN(CC(=O)Nc1cc(Cl)ccc1C)C(=O)c1nc2nc(C)cc(C)n2n1 | 3 | -1 | . | -1 | -2 | 4 | . | .
COc1ccc(Oc2nccc(-c3ccc(F)cc3)c2C#N)cc1 | -11 | 0 | -1 | 8 | -5 | -1 | . | .
Cc1nc2c(O)c3c(c(O)c2nc1C)C1C=CC3CC1 | 5 | 22* | . | -1 | . | -107 | -4 | 0
CCOC(=O)C1(CC2CC2)CCN(Cc2cnc(-c3ccccc3C)nc2)CC1 | 24 | 79* | 3 | -4 | -2 | -396 | 72* | 3
COc1ccc(C(CNc2ncnc3sc(C)c(C)c23)N(C)C)cc1 (stereo unspecified) | -1 | 102* | 1 | 0 | -3 | i | 68* | -3
CN(C)c1nc(NNC(=O)c2ccccc2)nc(N(C)C)n1 | 5 | -2 | . | -1 | . | 8 | . | .
CCn1c(-c2ccccc2)c(C(=O)CCl)c2ccccc21 | 33 | 66* | 9 | 14 | -6 | -331 | -2 | 6
Cc1c(C(=O)N(Cc2cccs2)C2CCS(=O)(=O)C2)oc2ccccc12 (stereo unspecified) | -16 | 27* | -6 | 5 | 1 | -138 | -2 | -7
Cc1ccc2sc(N(CCCN(C)C)C(=O)c3ccc(S(=O)(=O)N(C)C4CCCCC4)cc3)nc2c1C | 5 | 31* | . | -2 | -8 | -163 | 49* | 22*
OC(CNCC(c1ccc(Cl)cc1Cl)c1c[nH]c2ccccc12)c1ccccc1 (stereo unspecified) | -42 | 55* | -3 | 15* | -7 | -271 | 0 | 1
COc1ccc(/C=N/NC(=O)c2ccc(Cn3cc([N+](=O)[O-])cn3)o2)c(OC)c1C | 4 | -2 | -5 | -2 | -1 | 9 | . | .
COc1ccc(C(C)NCCC(c2ccc(OC(C)C)cc2)c2ccccc2OC)cc1 (stereo unspecified) | -5 | 23* | 2 | 1 | -4 | -135 | 37* | 7
CCC(CC)C(=O)c1c[nH]c(C(=O)NCc2cccs2)c1 | 4 | -3 | 1 | 3 | 0 | 16 | . | .
